Test results reported in PMC12820563, “FoxP3 forms a head-to-head dimer in vivo and stabilizes its multimerization on adjacent microsatellites”.
The full ranking holds about 16,000 sequences; the median of “rpm ratio (pull-down/input)” is about 0.5, and the highest 2% start at about 5.5. This is one part of a sample in which the highest values are shown more often than they occur.

These sequences were tested against T1, MBP-FoxP3dN (Mus musculus, UniProt Q99JB6 188-423) (assay: PD-seq (MBP pull-down with sequencing); 20 mM Tris-HCl pH 7.5, 100 mM NaCl, 1.5 mM MgCl2, 0.4 uM protein, 0.1 uM dsDNA library, 30 min, room temperature, amylose pull-down; high values mean tight binding). Conditions: protein: recombinant; tags: His6-MBP; chain copies: 2; dsDNA, one strand shown.
T1 sequence: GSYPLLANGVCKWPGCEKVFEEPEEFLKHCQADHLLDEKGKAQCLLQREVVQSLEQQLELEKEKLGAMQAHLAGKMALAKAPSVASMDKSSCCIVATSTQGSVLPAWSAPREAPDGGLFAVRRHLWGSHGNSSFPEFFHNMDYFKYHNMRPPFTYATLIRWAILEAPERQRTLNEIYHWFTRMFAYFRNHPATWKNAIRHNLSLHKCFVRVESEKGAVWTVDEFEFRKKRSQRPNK
Procedure, shortened: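 A fragment of mouse FoxP3 or FoxP1 without its N-terminus, carrying a His6-MBP tag and produced in E. coli, was combined at 0.4 µM with a 0.1 µM degenerate double-stranded DNA library filled in with Klenow. The mixture sat for 30 min at room temperature in Tris pH 7.5 buffer containing NaCl and MgCl2. Protein–DNA complexes were captured on amylose resin, washed three times, and the DNA was freed with proteinase K, barcoded by PCR and sequenced on Illumina. Binding is expressed as reads-per-million enrichment of pull-down over input, with replicates pooled.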
“GATGATTGTTCTCCCAGCTGATGAATTTATGGAGTCGAGTAAACAAATTTTCCTAATCTTTCTGTTCAAGCGCCATCTAC” was tested, and the binding signal was 0.454 RPM ratio (pull-down/input). In the case of “GATGATTGTTCTCCCAGCTGATGAATTCGAGTTATCGAGTAAACAAATTTTCCTAATCTTTCTGTTCAAGCGCCATCTAC”, the binding signal is reported as 0.746 RPM ratio (pull-down/input). “GATGATTGTTCTCCCAGCTGATGAATTTGCTTTTTCGAGTAAACAAATTTTCCTAATCTTTCTGTTCAAGCGCCATCTAC” was tested, and the binding signal was 5.38 RPM ratio (pull-down/input). With “GATGATTGTTCTCCCAGCTGATGAATTTTGTATATCGAGTAAACAAATTTTCCTAATCTTTCTGTTCAAGCGCCATCTAC” the binding signal was 7.43 RPM ratio (pull-down/input). For “GATGATTGTTCTCCCAGCTGATGAATTTATTTCTTCGAGTAAACAAATTTTCCTAATCTTTCTGTTCAAGCGCCATCTAC”, the binding signal was 3.01 RPM ratio (pull-down/input). For “GATGATTGTTCTCCCAGCTGATGAATTACGCTGTTCGAGTAAACAAATTTTCCTAATCTTTCTGTTCAAGCGCCATCTAC”, the binding signal was 1.09 RPM ratio (pull-down/input). “GATGATTGTTCTCCCAGCTGATGAATTTTGTATGTCGAGTAAACAAATTTTCCTAATCTTTCTGTTCAAGCGCCATCTAC” was tested, and the binding signal was 6.01 RPM ratio (pull-down/input). In the case of “GATGATTGTTCTCCCAGCTGATGAATTATTTTGTTCGAGTAAACAAATTTTCCTAATCTTTCTGTTCAAGCGCCATCTAC”, the binding signal is reported as 1.15 RPM ratio (pull-down/input). With “GATGATTGTTCTCCCAGCTGATGAATTTTTTATGTCGAGTAAACAAATTTTCCTAATCTTTCTGTTCAAGCGCCATCTAC” the binding signal was 0.31 RPM ratio (pull-down/input). “GATGATTGTTCTCCCAGCTGATGAATTTATTTGTTCGAGTAAACAAATTTTCCTAATCTTTCTGTTCAAGCGCCATCTAC” was tested, and the binding signal was 6.33 RPM ratio (pull-down/input). “GATGATTGTTCTCCCAGCTGATGAATTTAGTTAGTCGAGTAAACAAATTTTCCTAATCTTTCTGTTCAAGCGCCATCTAC” was tested, and the binding signal was 2.54 RPM ratio (pull-down/input). “GATGATTGTTCTCCCAGCTGATGAATTAACGGGTTCGAGTAAACAAATTTTCCTAATCTTTCTGTTCAAGCGCCATCTAC” was tested, and the binding signal was 0.329 RPM ratio (pull-down/input). For “GATGATTGTTCTCCCAGCTGATGAATTCTCCGCATCGAGTAAACAAATTTTCCTAATCTTTCTGTTCAAGCGCCATCTAC”, the binding signal was 0.8 RPM ratio (pull-down/input). In the case of “GATGATTGTTCTCCCAGCTGATGAATTAAGCTGTTCGAGTAAACAAATTTTCCTAATCTTTCTGTTCAAGCGCCATCTAC”, the binding signal is reported as 1.12 RPM ratio (pull-down/input). “GATGATTGTTCTCCCAGCTGATGAATTGATTTGTTCGAGTAAACAAATTTTCCTAATCTTTCTGTTCAAGCGCCATCTAC” was tested, and the binding signal was 3.85 RPM ratio (pull-down/input). “GATGATTGTTCTCCCAGCTGATGAATTTTTTTATTCGAGTAAACAAATTTTCCTAATCTTTCTGTTCAAGCGCCATCTAC” was tested, and the binding signal was 0.313 RPM ratio (pull-down/input). For “GATGATTGTTCTCCCAGCTGATGAATTTGTAATATCGAGTAAACAAATTTTCCTAATCTTTCTGTTCAAGCGCCATCTAC”, the binding signal was 1.95 RPM ratio (pull-down/input). With “GATGATTGTTCTCCCAGCTGATGAATTAGGTTGGTCGAGTAAACAAATTTTCCTAATCTTTCTGTTCAAGCGCCATCTAC” the binding signal was 1.62 RPM ratio (pull-down/input). For “GATGATTGTTCTCCCAGCTGATGAATTCGTATCGTCGAGTAAACAAATTTTCCTAATCTTTCTGTTCAAGCGCCATCTAC”, the binding signal was 1.53 RPM ratio (pull-down/input). “GATGATTGTTCTCCCAGCTGATGAATTGGAGCTGTCGAGTAAACAAATTTTCCTAATCTTTCTGTTCAAGCGCCATCTAC” was tested, and the binding signal was 0.312 RPM ratio (pull-down/input). For “GATGATTGTTCTCCCAGCTGATGAATTCTTTGTTTCGAGTAAACAAATTTTCCTAATCTTTCTGTTCAAGCGCCATCTAC”, the binding signal was 0.575 RPM ratio (pull-down/input). “GATGATTGTTCTCCCAGCTGATGAATTTGACGCATCGAGTAAACAAATTTTCCTAATCTTTCTGTTCAAGCGCCATCTAC” was tested, and the binding signal was 1.22 RPM ratio (pull-down/input). For “GATGATTGTTCTCCCAGCTGATGAATTTCCCATGTCGAGTAAACAAATTTTCCTAATCTTTCTGTTCAAGCGCCATCTAC”, the binding signal was 0.287 RPM ratio (pull-down/input). “GATGATTGTTCTCCCAGCTGATGAATTATACACGTCGAGTAAACAAATTTTCCTAATCTTTCTGTTCAAGCGCCATCTAC” was tested, and the binding signal was 0.65 RPM ratio (pull-down/input). For “GATGATTGTTCTCCCAGCTGATGAATTTGTATATTCGAGTAAACAAATTTTCCTAATCTTTCTGTTCAAGCGCCATCTAC”, the binding signal was 6.34 RPM ratio (pull-down/input). “GATGATTGTTCTCCCAGCTGATGAATTTCTTATGTCGAGTAAACAAATTTTCCTAATCTTTCTGTTCAAGCGCCATCTAC” was tested, and the binding signal was 0.657 RPM ratio (pull-down/input). “GATGATTGTTCTCCCAGCTGATGAATTAGCCCATTCGAGTAAACAAATTTTCCTAATCTTTCTGTTCAAGCGCCATCTAC” was tested, and the binding signal was 0.4 RPM ratio (pull-down/input). For “GATGATTGTTCTCCCAGCTGATGAATTCTCCCGTTCGAGTAAACAAATTTTCCTAATCTTTCTGTTCAAGCGCCATCTAC”, the binding signal was 0.247 RPM ratio (pull-down/input). For “GATGATTGTTCTCCCAGCTGATGAATTTGCGTCGTCGAGTAAACAAATTTTCCTAATCTTTCTGTTCAAGCGCCATCTAC”, the binding signal was 2.28 RPM ratio (pull-down/input). With “GATGATTGTTCTCCCAGCTGATGAATTGCATCTCTCGAGTAAACAAATTTTCCTAATCTTTCTGTTCAAGCGCCATCTAC” the binding signal was 4.07 RPM ratio (pull-down/input). For “GATGATTGTTCTCCCAGCTGATGAATTGCGTCATTCGAGTAAACAAATTTTCCTAATCTTTCTGTTCAAGCGCCATCTAC”, the binding signal was 2.09 RPM ratio (pull-down/input).
